# Experimental data as given in PubChem BioAssay AID2158 (National Center for Advancing Translational Sciences (NCATS), 2009).
# Inconclusive results are not listed. A number with no mark means an inactive call. Active and inactive are the calls of the source. Calls come from the whole dose curve; as a rule, active = well fitted inhibition curve with a large enough effect; inconclusive = small, poorly fitted or top-dose-only effect; inactive = no such curve, though single readings can be large or run the other way.
# Biological target: Cruzipain (Trypanosoma cruzi) (UniProt P25779)
# Test: Confirmation qHTS Assay for Inhibitors of Cruzain; note: nearly all actives have a fitted effect of over 40% in size;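 for activity change, negative = inhibition: plate controls were uninhibited enzyme control for no effect and buffer wells lacking enzyme for full effect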
# Settings: purified cruzain, Z-FR-AMC fluorescence, 0.01% Triton
# Summary of the method: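 Purified cruzain, 1.5 nM, pre-incubated 15 min at room temperature with compound in 100 mM sodium acetate pH 5.5, 5 mM DTT, 0.01% Triton X-100. Then 2 uM Z-FR-AMC added; AMC fluorescence (ex 360/em 450 nm) increase over 60 s gave reaction progress.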
# Potency is the fitted concentration of half-maximal effect.
# Sequence of Cruzipain (Trypanosoma cruzi) (P25779 123-467 limits assumed): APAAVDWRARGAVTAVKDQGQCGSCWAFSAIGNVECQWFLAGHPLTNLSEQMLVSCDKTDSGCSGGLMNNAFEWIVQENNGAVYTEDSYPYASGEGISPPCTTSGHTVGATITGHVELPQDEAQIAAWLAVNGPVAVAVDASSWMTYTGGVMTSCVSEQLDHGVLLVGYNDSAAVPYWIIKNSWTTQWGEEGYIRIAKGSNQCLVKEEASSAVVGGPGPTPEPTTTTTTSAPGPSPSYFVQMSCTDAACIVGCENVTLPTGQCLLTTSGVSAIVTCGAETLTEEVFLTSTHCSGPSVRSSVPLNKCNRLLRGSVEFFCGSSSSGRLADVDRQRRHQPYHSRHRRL
Structure (SMILES),"activity change, negative = inhibition",Potency
CCOc1ccc(NC(=O)c2ccc(CNc3c(NC4CCCCC4)c(=O)c3=O)cc2)cc1,1.77%,–
N=c1c(C(=O)NCc2ccc(F)cc2)cc2c(=O)n3ccccc3nc2n1CC1CCCO1 (stereo not drawn),-76.7%,–
COc1ccc(C(=O)COC(=O)CNC(=O)C2CCCCC2)c(OC)c1,–,14.1 µM (active)
O=C(Cn1cc(CN(Cc2ccccc2)Cc2ccccc2)nn1)Nc1cc(C(F)(F)F)ccc1Cl,-13.2%,–
CCNc1nc(C#N)nc(Nc2ccccc2)n1,–,0.708 µM (active)
Cc1ccc(OCCCn2c(CCNC(=O)C3CCCCC3)nc3ccccc32)cc1,–,0.794 µM (active)
N#Cc1nc(Nc2cc(F)cc(F)c2)nc(NC2CCCC2)n1,–,0.0631 µM (active)
Cc1ccc(O/C=C2/Nn3c(nnc3-c3cc(-c4ccccc4)n[nH]3)S2)cc1,-1.56%,–
O=C(NCCc1nc2ccccc2n1CCCOc1ccccc1)C1CCCCC1,–,2.24 µM (active)
Cc1oc(=O)c(NC(=O)c2ccccc2)cc1C(=O)c1ccccc1,-5.13%,–
CCCCNC(=O)C(CC)n1c(SCc2cccc(F)c2)nc2ccncc21 (stereo not drawn),-13.4%,–
COc1ccc(NC(=O)C(OC(=O)CNC(=O)c2ccccc2)c2ccccc2)cc1Cl (stereo not drawn),–,12.6 µM (active)
O=C(CNC(=O)C1CCCCC1)OCC(=O)c1ccc([N+](=O)[O-])cc1,–,2.82 µM (active)
FC(F)Sc1ccc(N=C2NN=C(c3ccc4c(c3)OCCO4)CS2)cc1,-6.33%,–
COc1cc(NC(=O)C(OC(=O)CNC(=O)c2ccccc2)c2ccccc2)cc(C(F)(F)F)c1 (stereo not drawn),–,31.6 µM (active)
CN(C)c1ccc(-c2nn3c(-c4cc(-c5ccccc5)n[nH]4)nnc3s2)cc1,-5.13%,–
CN(C)CCCNS(=O)(=O)c1ccc(N2CCC(c3ccc(Cl)cc3)=N2)cc1,-28.4%,–
CCc1ccc2[nH]c(=O)c(CN(Cc3ccccc3)Cc3nnnn3Cc3ccccc3)cc2c1,-20%,–
CC(C)(C)OC(=O)NCc1nnc(-c2cc3ccccc3[nH]2)o1,0.21%,–
CCCCC(OC(=O)CNC(=O)c1ccccc1)C(=O)Nc1cc(C(F)(F)F)ccc1Cl (stereo not drawn),–,8.91 µM (active)
CN(CCNC(=O)c1cc2c(=O)n(C)c3ccccc3c2n1C)Cc1ccccc1,-49.8%,–
Cc1ccc2[nH]c(=O)c(CN(Cc3ccccc3)Cc3nnnn3Cc3ccco3)cc2c1,-19.4%,–
CNc1oc(Cc2ccccc2)nc1S(=O)(=O)c1ccc(Cl)cc1,–,25.1 µM (active)
